Test results published in PubChem BioAssay AID527 (NMMLSC, 2006).
The campaign covered roughly 24,000 compounds. About 65 (0.3%) were called active.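 Rule for the calls: active = share of bacteria positive for the green fluorescent reporter and its mean brightness both inhibited by 50% or more; inactive = the rest, inconclusive results apart.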 For the sample, actives were picked, then their nearest neighbours and some compounds at random.

Assay: S. aureus quorum sensing inhibitors, primary screen, RNAIII-GFP reporter, flow cytometry (AID 527);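 note: 0% = AIP-stimulated control and 100% = unstimulated bacteria without AIP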
Conditions: S. aureus RN6390 RNAIII-GFP reporter, AIP-induced, flow cytometry 3 h, at 2 µM, stronger effect = higher value
[1] = measured here: inhibition of GFP MFI

| SMILES | inhibition | inhibition [1] |
| --- | --- | --- |
| CCOc1ccc(-c2cn(S(=O)(=O)c3cccc4nsnc34)nc2N)cc1 | 2.7% (inactive) | 26.8% |
| COc1ccc(N2CCN(C(=O)CNC(=O)c3ccc(C(C)(C)C)cc3)CC2)cc1 | -5.2% (inactive) | -22.7% |
| C=CCOc1ccc(/C=N/n2cncn2)cc1OC | 0.5% (inactive) | -15.3% |
| COc1cccc(-c2nnc(NC(=O)c3ccc(S(=O)(=O)N(CC(C)C)CC(C)C)cc3)o2)c1 | 14.3% (inactive) | 15.6% |
| COC(=O)c1ccc(CN(c2ccccc2OC)S(=O)(=O)c2cccs2)o1 | -0.8% (inactive) | -15.8% |
| CC(=O)NCC(=O)N(C)C(C(=O)Nc1ccc2c(c1)OCCO2)c1ccccc1 (centres undefined) | 0.7% (inactive) | 7.7% |
| O=C(O)Cc1ccc(-c2ccccc2)cc1 | -0.8% (inactive) | 3.1% |
| COc1cc(C2C(C#N)=C(N)Oc3n[nH]c(-c4ccccn4)c32)cc(OC)c1OC (centres undefined) | -3.4% (inactive) | 8.1% |
| CN(C)CCCn1c(N)c(C#N)c2nc(C#N)c(C#N)nc21 | -1% (inactive) | 1.8% |
| CN(C(=O)C1CCOC1)c1nnc(-c2cccnc2)s1 (centres undefined) | -2.1% (inactive) | 1.3% |
| O=C(NCCCN1CCN(C2CCCCC2)CC1)Nc1ccccc1C(F)(F)F | -9.7% (inactive) | -13.2% |
| CCOc1cc(/C=N/n2cnnc2)c(Br)cc1O | -1.6% (inactive) | -8.8% |
| COc1cccc(C(CC(=O)NCCN2CCOCC2)NS(=O)(=O)c2ccc(C)cc2)c1OC (centres undefined) | -5% (inactive) | -11.5% |
| COc1cc(C(O)c2nc3ccccc3n2C)cc(OC)c1OC (centres undefined) | -4% (inactive) | -99.6% |
| Cc1nnc(SCCCn2c(N3CCCCC3)nc3c2c(=O)[nH]c(=O)n3C)s1 | 2.3% (inactive) | 8.9% |
| CCOC(=O)C1CCN(C(=O)C2CCN(S(=O)(=O)c3c(C)noc3C)CC2)CC1 | -1.5% (inactive) | -40% |
| Cc1ccccc1NC(=O)c1ccccc1 | -2.3% (inactive) | -11.3% |
| Cc1ccccc1S(=O)(=O)Cc1ccc(C(=O)NCCN2CCCCC2C)o1 (centres undefined) | 1.5% (inactive) | -6.9% |
| O=C(NCc1ccc2c(c1)OCO2)C1CCCN(S(=O)(=O)c2cccs2)C1 (centres undefined) | 16.2% (inactive) | 44.2% |
| Cc1ccccc1NC(=O)Cc1nnc(SCC(=O)N2CCN(c3ccccc3)CC2)n1C | -0.1% (inactive) | 7.2% |
| CC(C)(C)n1nc2c(c1NC(=O)c1ccc(S(=O)(=O)N3CCCC3)cc1)CS(=O)C2 (centres undefined) | -6.3% (inactive) | -9.9% |
| Cc1nc2ccc(S(=O)(=O)NCC(=O)NCCN3CCCCC3C)cc2s1 (centres undefined) | -2.2% (inactive) | -14.7% |
| COc1ccccc1N1CCN(c2nc3ccccc3n3nnnc23)CC1 | -2.2% (inactive) | -4.7% |
| COc1ccc(N2C(=O)c3cccc4cccc(c34)C2=O)nn1 | -1.1% (inactive) | -16.4% |
| CCOc1ccc(NCCC(=O)c2ccc3c(c2)OCO3)cc1 | -0.1% (inactive) | 10.4% |
| COc1ccc(Cl)cc1S(=O)(=O)N1CCN(CC(=O)C(C)(C)C)CC1 | -2.8% (inactive) | -8.9% |

| SMILES | inhibition | inhibition [1] |
| --- | --- | --- |
| CCCNC(=O)Nc1ccccc1C(=O)Nc1ccc(OC)cc1 | 1.7% (inactive) | 13.6% |
| Nc1scc(-c2ccncc2)c1Cl | 0.4% (inactive) | 15.1% |
| CC(C)(C)C(=O)CCN1C(=O)C2(OCCO2)c2ccccc21 | -2.2% (inactive) | -21.9% |
| Cc1ccc(-c2nc(CS(=O)CC(=O)N3CCN(c4ncccn4)CC3)c(C)o2)cc1 (centres undefined) | -2.1% (inactive) | -1.4% |
| COc1ccc(N2CCN(CCNC(=O)c3nnc(Cc4c(F)cccc4Cl)o3)CC2)cc1 | -1.4% (inactive) | -14% |
| O=C(CCS(=O)(=O)Cc1ccccc1F)NCCCN1CCCCC1 | -1.8% (inactive) | -2.4% |
| Clc1ccc(Cc2nn3c(-c4ccncc4)nnc3s2)cc1 | 0.3% (inactive) | 5.4% |
| COc1ccc(-c2noc(COc3ccc(Cl)c(C)c3)n2)cc1 | 0.3% (inactive) | -1.9% |
| CCOc1cc(C(=O)Nc2ncccn2)cc(OCC)c1OCC | -0.2% (inactive) | 0.7% |
| O=C(CCOc1ccccc1)NCc1ccccc1 | 1.7% (inactive) | 8.4% |
| CC(C)N1C(=O)C2C(C(=O)NC3CCCCC3)C3C=CC2(O3)C1C(=O)NC1CCCC1 (centres undefined) | -2.6% (inactive) | -16.1% |
| COc1ccc(NC(=O)c2c(SC)nsc2SC)cc1 | 67.4% (active) | 74.3% |
| Cc1noc(COc2ccccc2OCC(O)CNC(C)(C)C)n1 (centres undefined) | -0.1% (inactive) | 0.9% |
| CC(=O)Oc1cc2c(C(=O)NCCN3CCOCC3)c(C)oc2c2ccccc12 | -5.9% (inactive) | -9.9% |
| COc1ccc(OC)c(NC(=O)CCN2CCC(C)CC2)c1 | -0.7% (inactive) | -21.9% |
| COc1ccc(OC)c(C2N(c3ccccn3)C(=O)C3CCCN32)c1 (centres undefined) | -2.2% (inactive) | -7.1% |
| CC1CN(C(=O)c2ccc3c(c2)OCO3)OC(c2ccccc2)O1 (centres undefined) | 6% (inactive) | 10.1% |
| COc1ccc(C(=O)NCc2cn3ccccc3n2)cc1 | -9.5% (inactive) | -17.4% |
| CC(=O)C1C(c2cccc(Oc3ccccc3)c2)NC(=O)NC1(O)C(F)(F)F (centres undefined) | 18.4% (inactive) | 32% |
| CCCCC(CC)C(=O)Nc1ccc(Cl)cn1 (centres undefined) | 0.6% (inactive) | 18.7% |
| C=CCSc1nc2c(c(=O)[nH]1)C(C(C)C)C(C#N)=C(N)O2 (centres undefined) | 2.6% (inactive) | 27.2% |
| CCN(c1ccc2c(c1)OCO2)S(=O)(=O)c1cc(Br)cc2c1N(C(=O)C1CC1)CC2 | -0.3% (inactive) | 5.6% |
| CCOC(=O)c1ccc(Nc2cc(C)nc3nc(C)nn23)cc1 | -5.5% (inactive) | -32.8% |
| COc1cccc(N2CCN(C(=O)C3CCCN(S(=O)(=O)c4cnc[nH]4)C3)CC2)c1 (centres undefined) | -1.3% (inactive) | -0.6% |
| CCC(=O)N1CCN=C1SCc1ccc(F)cc1 | 1.7% (inactive) | 7.4% |
| CCCCN(C)C(=O)c1ccc2c(c1)N(CC)C(=O)c1ccccc1S2(=O)=O | -3% (inactive) | -32.6% |
